The supplement of paper PMC12645437, “Orthogonal IMiD-Degron Pairs Induce Selective Protein Degradation in Cells” (ACS Chemical Biology, 2025)
Over roughly 8,300 sequences, “log2 fold change of degron read counts, EGFP-low vs EGFP+ sorted cells (limma voom), compound-induced degradation” has its median near -1.1; the highest 2% begin near 3.2. The full list was thinned out, with the highest values kept by preference.

T1: CRBN, Q96SW2
T1 chain: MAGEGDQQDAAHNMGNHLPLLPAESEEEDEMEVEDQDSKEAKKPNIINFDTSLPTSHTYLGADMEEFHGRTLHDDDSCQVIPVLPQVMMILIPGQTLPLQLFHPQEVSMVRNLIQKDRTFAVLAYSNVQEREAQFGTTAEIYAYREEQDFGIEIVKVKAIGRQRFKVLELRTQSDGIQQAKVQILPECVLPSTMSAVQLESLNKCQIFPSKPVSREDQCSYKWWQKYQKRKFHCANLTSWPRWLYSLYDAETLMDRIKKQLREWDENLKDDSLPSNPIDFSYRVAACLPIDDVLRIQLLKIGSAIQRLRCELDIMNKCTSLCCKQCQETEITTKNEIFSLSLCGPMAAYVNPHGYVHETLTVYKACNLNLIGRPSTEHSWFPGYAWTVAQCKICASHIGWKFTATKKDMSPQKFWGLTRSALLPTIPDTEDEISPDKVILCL


Target: T1, CRBN, Q96SW2
Experiment: log2 fold change of degron read counts, EGFP-low vs EGFP+ sorted cells (limma voom), compound-induced degradation; higher = more compound-induced degradation of the degron-EGFP fusion; degrons are variants of IKZF1/3 zinc finger 2; compound dose not given here
Conditions: Jurkat, 18 h
Description: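 Pooled library of 8380 IKZF3 ZF2 degron mutants (positions 146-167 varied within the IKZF3 130-189 degron; only the varied core is printed, flanks not printed) fused to EGFP with IRES-mCherry, lentivirally expressed in Jurkat cells. mCherry+ cells were treated with one IMiD compound for 18 h (dose not stated) and FACS-sorted into EGFP-low and EGFP+ populations. Degron sequences were counted by NGS, and log2FC (EGFP-low vs EGFP+) was estimated by limma voom over 3 biological replicates.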

[1] = compound: compound 19 (5-tert-butyl-thalidomide)
[2] = compound: compound 22 (5-morpholino-thalidomide)
[3] = compound: compound 33 (diphenyl IMiD analogue)
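Also: pooled lentiviral library of zinc finger degron-EGFP fusions in mCherry-positive Jurkat cells, FACS-sorted after compound exposure, with degron abundance counted by next-generation sequencing.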

Row | Sequence | log2 fold change of degron read counts [1] | log2 fold change of degron read counts [2] | log2 fold change of degron read counts [3] | log2 fold change of degron read counts (compound: thalidomide)
1 | FDCEVCGAYFTQKGNLLRHIKL [46F_47D_49E_50V_52G_53A_54Y_55F_67L_, Q9UKT9] | -0.638 | -1.5 | -0.115 | -0.462
2 | LVCNQCGFTCTQKGNLLRHIKL [46L_47V_49N_50Q_52G_53F_54T_55C_67L_, Q9UKT9] | -2.33 | -3.26 | -0.847 | -1.21
3 | FLCNQCGHSFTQKGNLLRHIKL [46F_47L_49N_50Q_52G_53H_54S_55F_67L_, Q9UKT9] | -2.63 | -2.99 | -3.12 | -2.74
4 | FACEICGRIFTQKGNLLRHIKL [46F_47A_49E_50I_52G_53R_54I_55F_67L_, Q9UKT9] | 0.366 | -1.59 | -1.49 | -1.01
5 | FVCDICGANFTQKGNLLRHIKL [46F_47V_49D_50I_52G_53A_54N_55F_67L_, Q9UKT9] | -0.564 | 1.47 | 0.815 | 1.12
6 | FKCPICGRQFTQKGNLLRHIKL [46F_47K_49P_50I_52G_53R_54Q_55F_67L_, Q9UKT9] | -2.24 | -2.58 | -2.12 | -0.821
7 | LVCPICGFSCTQKGNLLRHIKL [46L_47V_49P_50I_52G_53F_54S_55C_67L_, Q9UKT9] | 2.25 | 3.63 | 2.38 | 3.59
8 | LFCPICGFSCTQKGNLLRHIKL [46L_47F_49P_50I_52G_53F_54S_55C_67L_, Q9UKT9] | 3.55 | 3.56 | 2.79 | 2.78
9 | LNCPICGFSCTQKGNLLRHIKL [46L_47N_49P_50I_52G_53F_54S_55C_67L_, Q9UKT9] | 2.9 | 2.01 | 1.38 | 2
10 | LFCPICGFECTQKGNLLRHIKL [46L_47F_49P_50I_52G_53F_54E_55C_67L_, Q9UKT9] | 2.8 | 2.89 | 1.47 | 0.989
11 | LCCPICGFSCTQKGNLLRHIKL [46L_47C_49P_50I_52G_53F_54S_55C_67L_, Q9UKT9] | 2.83 | 3.15 | 3 | 3.11
12 | LRCPICGFSCTQKGNLLRHIKL [46L_47R_49P_50I_52G_53F_54S_55C_67L_, Q9UKT9] | 2.24 | 1.9 | 2.44 | 2.71
13 | FQCEICGRNFTQKGNLLRHIKL [46F_47Q_49E_50I_52G_53R_54N_55F_67L_, Q9UKT9] | -2.38 | -2.7 | -0.772 | 0.915
14 | FACPQCGAHFTQKGNLLRHIKL [46F_47A_49P_50Q_52G_53A_54H_55F_67L_, Q9UKT9] | 0.167 | -2 | -1.13 | -1.72
15 | FRCPQCGAYFTQKGNLLRHIKL [46F_47R_49P_50Q_52G_53A_54Y_55F_67L_, Q9UKT9] | -1.85 | -1.73 | -0.273 | -0.427
16 | FVCNQCGAPFTQKGNLLRHIKL [46F_47V_49N_50Q_52G_53A_54P_55F_67L_, Q9UKT9] | -1.48 | 0.603 | -0.000403 | 0.468
17 | FVCNICGAPFTQKGNLLRHIKL [46F_47V_49N_50I_52G_53A_54P_55F_67L_, Q9UKT9] | 1.87 | 3.32 | 2.44 | 3.33
18 | FNCNICGAPFTQKGNLLRHIKL [46F_47N_49N_50I_52G_53A_54P_55F_67L_, Q9UKT9] | 3.04 | 1.9 | 0.574 | 0.97
19 | FECNICGAPFTQKGNLLRHIKL [46F_47E_49N_50I_52G_53A_54P_55F_67L_, Q9UKT9] | 0.92 | -1.22 | 0.793 | 1.96
20 | FRCNICGAPFTQKGNLLRHIKL [46F_47R_49N_50I_52G_53A_54P_55F_67L_, Q9UKT9] | 2.88 | 3.49 | 3.05 | 3.38
21 | FTCNICGAPFTQKGNLLRHIKL [46F_47T_49N_50I_52G_53A_54P_55F_67L_, Q9UKT9] | 2.03 | 3.03 | 2.21 | 2.73
22 | FYCNICGAPFTQKGNLLRHIKL [46F_47Y_49N_50I_52G_53A_54P_55F_67L_, Q9UKT9] | 3.87 | 3.54 | 2.43 | 1.04
23 | FICNICGAPFTQKGNLLRHIKL [46F_47I_49N_50I_52G_53A_54P_55F_67L_, Q9UKT9] | 1.31 | 3.43 | 2.32 | 2.76
24 | FLCNICGAPFTQKGNLLRHIKL [46F_47L_49N_50I_52G_53A_54P_55F_67L_, Q9UKT9] | 1.46 | 1.8 | 2.1 | 2.49
25 | FRCEICGRPFTQKGNLLRHIKL [46F_47R_49E_50I_52G_53R_54P_55F_67L_, Q9UKT9] | -0.208 | 1.72 | 2.22 | 2.06
26 | FNCPICGHTFTQKGNLLRHIKL [46F_47N_49P_50I_52G_53H_54T_55F_67L_, Q9UKT9] | -2.31 | -2.29 | -2.08 | -2.24
27 | FFCEICGRSFTQKGNLLRHIKL [46F_47F_49E_50I_52G_53R_54S_55F_67L_, Q9UKT9] | 0.599 | 0.147 | -0.0546 | -0.893
28 | FNCEQCGACFTQKGNLLRHIKL [46F_47N_49E_50Q_52G_53A_54C_55F_67L_, Q9UKT9] | -1.28 | -2.78 | -2.07 | -2.41
